# Test results as given in PubChem BioAssay.
# Values without a mark were called inactive. No rule for the calls is given here.
# Molecular target: Pantothenate synthetase (Mycobacterium tuberculosis (strain ATCC 25618 / H37Rv)) (UniProt P9WIL5)
# Assay: Coupled enzyme confirmation of inhibitors against recombinant Mtb PanC (AID 375);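 also: 0% = full reaction with vehicle and 100% = no enzyme background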
# Conditions: coupled enzyme assay; at 10 µM, active compounds read high
# Pantothenate synthetase (Mycobacterium tuberculosis (strain ATCC 25618 / H37Rv)), sequence (P9WIL5 whole entry, looked up): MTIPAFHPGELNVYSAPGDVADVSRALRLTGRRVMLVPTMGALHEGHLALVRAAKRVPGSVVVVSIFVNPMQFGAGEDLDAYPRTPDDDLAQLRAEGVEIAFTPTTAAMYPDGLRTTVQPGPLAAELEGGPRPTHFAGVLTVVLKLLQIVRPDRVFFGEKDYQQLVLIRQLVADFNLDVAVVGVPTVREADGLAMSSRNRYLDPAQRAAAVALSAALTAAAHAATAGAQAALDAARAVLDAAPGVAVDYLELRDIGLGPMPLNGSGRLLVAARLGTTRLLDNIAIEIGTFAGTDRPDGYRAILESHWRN
row,Compound,inhibition [%]
1,CN(C(=O)C1CCOC1)c1nnc(-c2cccnc2)s1 (stereo not given),0
2,Cc1nn(-c2ccc(F)cc2)c2c1cc(C#N)c1nc3ccccc3n12,6
3,O=C(NCC12CC3CC(C1)CC(CNC(=O)N1CCCC1)(C3)C2)N1CCCC1,0
4,O=C(CN1C(=O)CCS(=O)(=O)c2ccccc21)Nc1cccc(F)c1,5
5,CCCc1cc(C(N)=O)c(NC(=O)c2ccco2)s1,0
6,O=C(O)CCCc1ccccc1,0
7,Cc1noc(C)c1C(=O)Nc1ccc(Cl)cc1C(F)(F)F,4
8,COc1cc(OC)cc(-c2nnc(Nc3nc4c(F)cccc4s3)o2)c1,12
9,O=S(=O)(c1ccccc1)c1nc(-c2cccs2)oc1NCC1CCCO1 (stereo not given),3
10,O=C(OCC(=O)c1c[nH]c2ccccc12)C1=COCCO1,0
11,CCCCn1nc(C(=O)N2CCc3ccccc32)c2ccccc2c1=O,6
12,COc1ccc2nc(SCC(=O)NC(C)C)[nH]c2c1,0
13,Cc1cc(NCCN2CCCCC2)n2c(nc3ccccc32)c1C#N,14
14,O=C(NCc1ccc2c(c1)OCO2)c1cccc2c1C(=O)N(C1CCCCC1)C2,5
15,CC1CCCCN1S(=O)(=O)c1ccc(NC(=O)c2cccs2)cc1 (stereo not given),0
16,O=C(c1ccccc1)c1ccc(N2CCOCC2)c(NC(=O)c2ccco2)c1,11
17,O=C1N(c2ccccc2)C2CS(=O)(=O)CC2N1c1ccc(Br)cc1 (stereo not given),0
18,CCOC(=O)c1ccc(-n2c(C)nc3c(cnn3-c3ccccc3C)c2=O)cc1,0
19,CS(=O)(=O)N(CC(=O)N1CCCCCC1)c1ccccc1,8
20,O=C(O)CCCC(=O)NCCc1ccncc1,0

row,Compound,inhibition [%]
1,O=c1cc(COn2nnc3ccc(C(F)(F)F)cc32)nc2sccn12,0
2,O=C(Nc1nc(-c2cccs2)cs1)c1cccc(S(=O)(=O)N2CCCCC2)c1,0
3,CCn1c(=O)n(CC(=O)Nc2cc(OC)ccc2OC)c(=O)c2ccccc21,10
4,O=C(c1cc(-c2cccc(O)c2)on1)N1CCN(C(c2ccccc2)c2ccccc2)CC1,8
5,Cc1ccc(N(CC2=NCCN2)c2cccc(O)c2)cc1,1
6,O=C(NCc1cccnc1)c1cccc(C(F)(F)F)c1,1
7,NC(=O)c1ccccc1NC(=O)CN1CCOCC1,6
8,COc1cccc(-c2nc(-c3ccc(NC(=O)Cc4ccccc4OC)cc3)no2)c1,11
9,COc1ccc(/C(O)=C2/C(=O)C(=O)N(Cc3cccnc3)C2c2ccncc2)cc1F (stereo not given),4
10,COc1ccccc1CNC(=O)C(C)NS(=O)(=O)c1ccccc1 (stereo not given),3
11,O=C(CCCC(=O)OCC(=O)NC1CCCC1)Nc1ccccn1,4
12,CC1=NC(Nc2nc(C)c3ccccc3n2)=NC(C)(C)C1,0
13,CN1CCN(C2=C(Cl)C(=O)N(c3cccc(Cl)c3)C2=O)CC1,3
14,CCOc1cc(C(=O)Nc2ncccn2)cc(OCC)c1OCC,2
15,CN1CCc2c(sc3c2c(=O)n(-c2cccc(Cl)c2)c2nncn32)C1,0
16,O=C(Nc1ccc(Cl)c(C(F)(F)F)c1)N1CCCC(O)C1 (stereo not given),4
17,CC1CCN(C(=O)c2ccc(C(=O)N3CCC(C)CC3)cc2)CC1,0
18,CCCCN(CCCC)CCCNC(=O)CC1Oc2ccc(C)cc2NC1=O (stereo not given),3
19,COc1ccc(C/C(O)=C(\C#N)c2nc3ccccc3s2)cc1,4
20,CC(=O)Nc1ccc(N=Cc2ccc[nH]2)cc1,0
